Results published in PubChem BioAssay (EPA / NIEHS).
Several values for one entry are separate records, joined by “and”; a condition that tells them apart may be missing. Identical values can stand only once. Some compounds were tested as several samples or in several runs, with calls that do not always agree. Activity calls are given as the source filed them. The calls were made as follows: active = hit-call score of the fitted dose curve at least 0.9, where 1 is the maximum; inactive = score below 0.9.

Assays:
[1] = ATG_CRE_CIS: Attagene CIS-FACTORIAL HepG2 Assay for human cAMP Responsive Element (CRE) binding protein 3 (AID 2282926); details: HepG2 CRE cis-reporter, Attagene multiplexed mRNA; actives raise or lower the signal
Summary of the method: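 Multiplexed transcription-unit reporters transfected into HepG2; 24 h dosing; RT-PCR/capillary electrophoresis fluorescence read-out; bidirectional fit vs DMSO.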

[2] = ATG_CMV_CIS: Attagene CIS-FACTORIAL HepG2 Assay for human CMV (Internal Marker) (AID 2282928); details: HepG2 CMV promoter reporter, transcription factor profiling; actives raise or lower the signal;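 also: endpoint acts as a background internal control marker rather than a target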
Summary of the method: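 Cell system: HepG2, transiently transfected multiple reporter units under cis promoters. Exposure: 24 h. Detection: RT-PCR, FAM labeling, HpaI digestion, capillary electrophoresis. Analysis: bidirectional, DMSO baseline.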

[3] = ATG_DR4_LXR_CIS: Attagene CIS-FACTORIAL HepG2 Assay for human Liver X Receptor (LXR), DR4 submotif (AID 2282929); details: HepG2 Attagene DR4 cis-reporter, mRNA transcription; actives raise or lower the signal
Summary of the method: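 Measures endogenous transcription factor activity via a DR4-driven reporter transcript in human HepG2 cells. Compounds incubated 24 h; mRNA quantified by RT-PCR and capillary electrophoresis, analysed as gain or loss of signal versus DMSO.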

[4] = target: Aryl hydrocarbon receptor (Homo sapiens) (UniProt P35869); experiment: ATG_Ahr_CIS: Attagene CIS-FACTORIAL HepG2 Assay for human Aryl Hydrocarbon Receptor (Ahr) (AID 2282930); details: HepG2 AhR cis-factorial reporter transcription; actives raise or lower the signal
Aryl hydrocarbon receptor (Homo sapiens), sequence (P35869 whole entry, looked up): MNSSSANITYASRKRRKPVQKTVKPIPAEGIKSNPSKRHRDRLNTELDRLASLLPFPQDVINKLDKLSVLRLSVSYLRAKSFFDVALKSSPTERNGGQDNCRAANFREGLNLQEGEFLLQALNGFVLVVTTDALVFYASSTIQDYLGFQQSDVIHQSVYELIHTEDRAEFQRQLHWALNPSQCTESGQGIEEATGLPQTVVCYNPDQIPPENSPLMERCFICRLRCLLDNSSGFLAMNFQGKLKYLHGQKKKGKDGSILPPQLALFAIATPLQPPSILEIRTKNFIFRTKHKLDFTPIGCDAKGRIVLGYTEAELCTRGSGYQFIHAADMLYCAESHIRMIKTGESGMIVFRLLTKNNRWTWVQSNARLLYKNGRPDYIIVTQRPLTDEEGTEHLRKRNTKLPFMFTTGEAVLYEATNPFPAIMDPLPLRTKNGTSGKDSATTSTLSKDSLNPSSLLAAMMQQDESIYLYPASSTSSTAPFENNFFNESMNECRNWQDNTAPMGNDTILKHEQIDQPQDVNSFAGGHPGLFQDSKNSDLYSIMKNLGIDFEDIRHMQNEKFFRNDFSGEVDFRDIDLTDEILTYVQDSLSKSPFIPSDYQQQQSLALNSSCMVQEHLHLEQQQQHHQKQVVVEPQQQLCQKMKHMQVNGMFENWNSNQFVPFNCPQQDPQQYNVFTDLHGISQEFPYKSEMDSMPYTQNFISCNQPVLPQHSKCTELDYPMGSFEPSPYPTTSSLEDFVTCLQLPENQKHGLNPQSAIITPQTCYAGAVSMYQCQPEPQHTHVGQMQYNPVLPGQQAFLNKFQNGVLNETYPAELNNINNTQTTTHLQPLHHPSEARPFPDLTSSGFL
Summary of the method: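 Reporter mRNA levels, quantified by RT-PCR and fluorescent capillary electrophoresis, reflect endogenous AhR transcriptional activity in HepG2 cells carrying transfected cis-promoter reporter constructs. Readout at 24 h post-dose; gain or loss fitted against DMSO baseline.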

[5] = ATG_AP_1_CIS: Attagene CIS-FACTORIAL HepG2 Assay for human Activator Protein 1 (AP-1) (AID 2282931); details: HepG2 Attagene cis-factorial AP-1 reporter mRNA; actives raise or lower the signal
Summary of the method: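 Bidirectional concentration-response fitting against DMSO controls. Underlying signal: reporter mRNA from cis-promoter constructs in transiently transfected HepG2, measured after 24 h by RT-PCR and capillary electrophoresis.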

[6] = ATG_AP_2_CIS: Attagene CIS-FACTORIAL HepG2 Assay for human Activator Protein 2 (AP-2) (AID 2282932); details: HepG2 AP-2 cis-reporter, Attagene transcription factor profiling; actives raise or lower the signal
Summary of the method: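 HepG2, transient MRTU transfection, cis-regulated reporters; 24 h compound exposure; RNA isolated, RT-PCR, 6-FAM labelling, HpaI digest, CE fluorescence. DMSO = negative control/baseline, bidirectional fit.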

[7] = target: Retinoic acid receptor alpha (Homo sapiens) (UniProt P10276); experiment: ATG_DR5_RAR_CIS: Attagene CIS-FACTORIAL HepG2 Assay for human Retinoic Acid Receptor Alpha (RARE), DR5 submotif (AID 2282934); details: HepG2 Attagene cis-factorial RARE DR5 reporter, mRNA; actives raise or lower the signal;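 as to AC50: reporter responds to endogenous RAR alpha beta and gamma in HepG2 not RARA alone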
Retinoic acid receptor alpha (Homo sapiens), sequence (P10276 whole entry, looked up): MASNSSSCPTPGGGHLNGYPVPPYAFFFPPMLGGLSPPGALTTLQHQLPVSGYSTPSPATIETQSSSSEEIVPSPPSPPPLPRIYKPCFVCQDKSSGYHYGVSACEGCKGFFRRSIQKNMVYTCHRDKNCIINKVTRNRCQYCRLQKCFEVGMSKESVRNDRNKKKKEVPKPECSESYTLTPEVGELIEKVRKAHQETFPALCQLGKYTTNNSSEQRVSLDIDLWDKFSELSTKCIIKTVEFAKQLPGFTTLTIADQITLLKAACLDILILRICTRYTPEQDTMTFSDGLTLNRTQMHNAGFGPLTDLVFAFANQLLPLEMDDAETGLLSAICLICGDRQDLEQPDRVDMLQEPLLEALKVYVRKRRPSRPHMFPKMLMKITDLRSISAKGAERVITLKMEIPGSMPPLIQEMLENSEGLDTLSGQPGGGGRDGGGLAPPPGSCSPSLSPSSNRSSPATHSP
Summary of the method: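 Reporter transcripts from a DR5-regulated unit, measured via RT-PCR plus capillary electrophoresis, reflect endogenous RAR activity in transiently transfected human HepG2 liver cells. Exposure lasted 24 h; gain or loss of signal scored against DMSO.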

[8] = target: CCAAT/enhancer-binding protein beta (Homo sapiens) (UniProt P17676); experiment: ATG_C_EBP_CIS: Attagene CIS-FACTORIAL HepG2 Assay for human CCAAT/Enhancer Binding Protein (C/EBP) beta (AID 2282927); details: HepG2 Attagene cis-factorial transcription factor reporter; actives raise or lower the signal
CCAAT/enhancer-binding protein beta (Homo sapiens), sequence (P17676 whole entry, looked up, the tested form may be a part): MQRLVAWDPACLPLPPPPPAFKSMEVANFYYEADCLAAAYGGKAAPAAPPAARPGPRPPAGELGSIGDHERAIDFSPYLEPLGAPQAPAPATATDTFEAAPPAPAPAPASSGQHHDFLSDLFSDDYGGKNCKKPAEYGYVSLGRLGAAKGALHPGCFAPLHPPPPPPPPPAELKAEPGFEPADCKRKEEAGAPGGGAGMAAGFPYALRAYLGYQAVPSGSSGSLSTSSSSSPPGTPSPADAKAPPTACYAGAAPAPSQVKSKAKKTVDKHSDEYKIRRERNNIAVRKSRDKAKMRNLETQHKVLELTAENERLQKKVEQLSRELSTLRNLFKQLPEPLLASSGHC
Summary of the method: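 Endogenous C/EBPb-driven reporter transcripts measured in transfected human HepG2 cells at 24 h via RT-PCR and capillary electrophoresis of labelled fragments. Activity fitted in both directions relative to DMSO baseline.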

[9] = ATG_BRE_CIS: Attagene CIS-FACTORIAL HepG2 Assay for human Bone Morphogenetic Protein (BMP) Response Element (BRE) (AID 2282933); details: HepG2 BMP response element reporter, Attagene transcription factor profiling; actives raise or lower the signal
Summary of the method: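 Endogenous transcription factor activity at a BMP response element was monitored in transfected HepG2 cells 24 h after dosing. Fluorescent RT-PCR products were resolved by capillary electrophoresis, and activity was fitted in both directions versus DMSO.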

[10] = target: Transcription factor E2F1 (Homo sapiens) (UniProt Q01094); experiment: ATG_E2F_CIS: Attagene CIS-FACTORIAL HepG2 Assay for human E2F Transcription Factor 1 (AID 2282935); details: HepG2 Attagene cis-reporter, E2F reporter RNA transcripts; actives raise or lower the signal
Transcription factor E2F1 (Homo sapiens), sequence (Q01094 whole entry, looked up): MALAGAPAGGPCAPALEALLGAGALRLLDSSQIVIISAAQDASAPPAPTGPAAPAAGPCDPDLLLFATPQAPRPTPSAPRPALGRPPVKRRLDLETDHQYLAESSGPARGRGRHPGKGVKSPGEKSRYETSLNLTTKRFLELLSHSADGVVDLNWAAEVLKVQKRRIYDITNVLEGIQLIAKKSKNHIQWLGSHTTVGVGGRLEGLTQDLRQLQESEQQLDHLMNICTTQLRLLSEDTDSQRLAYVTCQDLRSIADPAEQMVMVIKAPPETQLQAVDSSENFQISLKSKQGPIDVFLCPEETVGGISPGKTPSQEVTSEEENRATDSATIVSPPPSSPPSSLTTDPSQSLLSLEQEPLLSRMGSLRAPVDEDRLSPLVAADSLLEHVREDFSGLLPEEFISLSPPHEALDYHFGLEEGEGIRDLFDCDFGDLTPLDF
Summary of the method: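 Cis-element reporter mRNA induction in transiently transfected HepG2, 24 h exposure. Activity fitted in both directions relative to DMSO negative control.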

Measured: AC50

O=[N+]([O-])C(Br)(CO)CO
active: [1] 170 µM | [5] 25.2 µM | [7] 153 µM
inactive: [2] | [3] | [4] | [6]

c1ccc2c(c1)oc1ccccc12
inactive: [1] | [8] | [3] | [5] | [6]

Clc1ccc(Cl)c(Cl)c1
active: [4] 77.8 µM
not listed: [2]
inactive: all other assays above

C1=Cc2cccc3cccc1c23
not listed: [2] | [9]
inactive: all other assays above

CN(C)c1ccc(C(=O)c2ccc(N(C)C)cc2)cc1
active: [4] 65.5 µM
not listed: [2] | [9]
inactive: all other assays above

Nc1ccc([N+](=O)[O-])cc1
inactive: [1] | [8] | [3] | [5] | [6]

Clc1ccc(C(c2ccc(Cl)cc2)C(Cl)(Cl)Cl)cc1
active: [2] 30.2 µM | [3] 27.6 µM | [5] 51.4 µM
not listed: [7] | [8]
inactive: all other assays above

OCCOCCO
active: [5] 0.00963 µM
not listed: [2]
inactive: all other assays above

COc1cc(C=O)cc2c1[C@H](COC(N)=O)[C@]1(OC(C)=O)ON2C[C@H]2[C@@H]1N2C(C)=O
active: [1] 33.4 µM | [3] 0.0512 µM | [4] 0.314 µM | [5] 61.4 µM | [6] 33.4 µM
inactive: [2]

CN(C)C(=O)Nc1ccc(Cl)cc1
inactive: [1] | [2] | [3] | [5] | [6]
active: [4] 58.5 µM

Oc1ccccc1Cl
not listed: [2] | [7]
inactive: all other assays above

OCCCBr
not listed: [2] | [10]
inactive: all other assays above

ClC1=C(Cl)[C@]2(Cl)[C@H]3[C@H]([C@@H]4C=C[C@H]3C4)[C@@]1(Cl)C2(Cl)Cl
inactive: [1] | [4] | [6]
active: [2] 45.6 µM | [3] 25.9 µM | [5] 46.9 µM

c1ccc(C2CO2)cc1 (stereo not drawn)
not listed: [7] | [8]
inactive: all other assays above

ClCCOCCCl
not listed: [2]
inactive: all other assays above

Cc1ccc(N=C=O)cc1N=C=O
not listed: [2]
inactive: all other assays above

CNC(=O)Oc1cccc2c1OC(C)(C)C2
active: [4] 65.6 µM
not listed: [2] | [8]
inactive: all other assays above

c1ccc2c(c1)-c1cccc3cccc-2c13
not listed: [4] | [8] | [10]
inactive: all other assays above

CCCCCCCCCCCCCN1CC(C)OC(C)C1 (stereo not drawn)
active: [2] 33.4 µM | [5] 50.9 µM
not listed: [8] | [9]
inactive: all other assays above

CC(C)N(Cc1ccccc1)C(=O)C(C)(C)C
not listed: [8] | [9]
inactive: all other assays above

COC(=O)Nc1nc2ccccc2[nH]1
active: [4] 13.3 µM
not listed: [2] | [8]
inactive: all other assays above

Brc1ccc(Oc2ccccc2)cc1
active: [3] 155 µM
not listed: [7] | [8] | [9]
inactive: all other assays above

CC(C)(C)OOC(C)(C)CCC(C)(C)OOC(C)(C)C
active: [3] 100 µM | [5] 100 µM | [9] 161 µM
inactive: [1] | [6] | [7] | [10]

O=C(O)C1C2CCC(O2)C1C(=O)O (stereo not drawn)
inactive: [3] | [6] | [10]
active: [1] 80.7 µM | [5] 59 µM | [7] 75.4 µM

c1ccc(NNc2ccccc2)cc1
inactive: [1] | [2] | [5] | [6] | [7]
active: [3] 100 µM

O=C(Oc1ccc(Br)cc1)N1CCN2CCC1CC2
not listed: [2] | [8]
inactive: all other assays above

CC(C)COC(=O)c1ccccc1C(=O)OCC(C)C
active: [1] 59.3 µM | [3] 73 µM | [5] 70.3 µM | [9] 110 µM
inactive: [4] | [6] | [7] | [10]

CCN(CC)CCO
inactive: [1] | [3] | [4] | [5] | [6]

O=P(OCCCl)(OCCCl)OCCCl
not listed: [2] | [8] | [10]
inactive: all other assays above

N#CC(Br)(Br)C(N)=O
active: [4] 55.2 µM
not listed: [2] | [8]
inactive: all other assays above

C=CCc1ccc2c(c1)OCO2
not listed: [4] | [8] | [9]
inactive: all other assays above

CN(C)c1ccccc1
inactive: [1] | [3] | [5] | [6] | [7]

O=C(N[C@H](c1ccccc1)[C@@H]1CN2CCC1CC2)c1c(Cl)ccc(C(F)(F)F)c1Cl
inactive: [1] | [3] | [4] | [5] | [6] | [10]

COC(=O)c1ccccc1N
active: [4] 43.8 µM
not listed: [2] | [7] | [8]
inactive: all other assays above

OCCCl
not listed: [2] | [8]
inactive: all other assays above

CCNS(=O)(=O)C(F)(F)C(F)(F)C(F)(F)C(F)(F)C(F)(F)C(F)(F)C(F)(F)C(F)(F)F
active: [1] 45.3 µM and 16.1 µM and 15.7 µM | [5] 29.9 µM and 75.2 µM | [7] 96.5 µM
inactive: [3] | [4] | [5] | [6] | [7] | [10]

CCN(CC)N=O
not listed: [2] | [8]
inactive: all other assays above

CCC12COCN1COC2
not listed: [7] | [8] | [9]
inactive: all other assays above

CC(C)(O)c1cnn2c(-c3ccc(F)c(-c4c(F)cccc4C#N)c3)cnc2n1
active: [1] 40 µM | [3] 27.5 µM | [5] 67.1 µM
not listed: [8] | [9]
inactive: all other assays above

CCC(C)c1ccc(O)cc1 (stereo not drawn)
active: [1] 59.7 µM | [2] 65.8 µM | [3] 100 µM | [5] 69.8 µM | [9] 100 µM
inactive: [6] | [10]

Nc1ccc(Cc2ccc(N)cc2)cc1
not listed: [2] | [8] | [10]
inactive: all other assays above

CCCCCOC(=O)c1ccccc1C(=O)OCCCCC
active: [3] 150 µM | [5] 77.2 µM
inactive: [1] | [4] | [6]

[O-][Cl+]O
inactive: [1] | [3] | [4] | [5] | [6] | [7]

CO[C@@H]1[C@H](OC(=O)NC(=O)CCl)CC[C@]2(CO2)[C@H]1[C@@]1(C)O[C@@H]1CC=C(C)C
active: [3] 10.2 µM
not listed: [2] | [8]
inactive: all other assays above
